This note sets out measurements from PubChem BioAssay.

The structures appear in SMILES notation.

This experiment can be described thus: probe aNOTCH3 binding on compound microarray – biochemical, small-molecule microarray, 635/667 nm fluorescence, primary screen (AID 1120).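 Further: probe is a biotin-tagged antibody raised against NOTCH3 rather than NOTCH3 protein; score merges spot fluorescence near 667 nm with spot signal to noise.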 Conditions: higher = more signal.
In turn, `COC(=O)[C@@]1(Cc2ccc(OC)cc2)[C@@H]2[C@@H](CC(=O)[C@H]2CC(=O)C(=O)N(C)C)CN1C(=O)c1ccccc1` had a composite z-score of 1.52. In the case of `COC(=O)C(CC#Cc1ccc2c(c1)[C@]1(C(=O)N2)[C@H](C(=O)N2CCCCCCC2)[C@H]2C(=O)O[C@H](c3ccccc3)[C@H](c3ccccc3)N2[C@@H]1c1ccc(OCCO)cc1)C(=O)OC`, the composite z-score was 2.18.

`COc1ccc(CCNC(=O)[C@@]2(c3ccc([N+](=O)[O-])cc3)CC(=O)N(C3CCCCC3)[C@@H]2c2ccc(CO)cc2I)cc1`: the composite z-score worked out at 0.0293.

On to `COc1c(C)cc(-c2cc3c(c(CCc4ccccc4)n2)[Si](C(C)C)(C(C)C)O[C@H]3c2ccccc2)cc1C`, for which the composite z-score was -0.0728. For `CCCCC(=C=CC[C@@H](O)c1ccccc1OCCO)C[C@@H](O)c1ccccn1` the value was -0.0077; for `[N-]=[N+]=NCc1ccccc1C[C@]1(C(=O)N2CCCCC2)COC(c2ccc(OCCCO)cc2)=N1`, -0.159; for `COc1cccc(C)c1NC(=O)O[C@H]1[C@H](OC(=O)Nc2ccccc2-c2ccccc2)[C@@H](OC(=O)Nc2ccccc2-c2ccccc2)[C@@H](OC)O[C@@H]1CO`, 0.668.

Consider `O=C1C2C=CC(C(O)c3ccccn3)N(Nc3ccc([N+](=O)[O-])cc3)C2C(=O)N1c1ccccc1` (stereo unspecified), for which the composite z-score turned out to be 0.0162. For `CCOC(=O)C1=C[C@@H](C(C)(C)C)N(S(=O)(=O)c2ccc(C)cc2)[C@H]1c1ccc(OC)cc1` the value was 0.116; for `O=C1NC(=O)C2C1C=CC(C(O)C(c1ccccc1)c1ccccc1)N2Nc1ccccn1` (stereo unspecified), 0.15.

`CCCCCCc1nc(-c2ccc(OC)nc2)c(C)c2c1[Si](C(C)C)(C(C)C)OC2` registered a composite z-score of -0.122. The figure for `CC(C)Cc1ccc(CN2CC[C@@H](NC(=O)c3ccccc3)C2)cc1` is -0.129; for `COCCOC(=O)N1C(=O)[C@@]2(c3cc(C#CC4=CCCCC4)ccc31)[C@H](c1ccc(O)cc1)N1[C@H](c3ccccc3)[C@H](c3ccccc3)OC(=O)[C@H]1[C@@H]2C(=O)N1CCc2cc(OC)c(OC)cc2C1` it is -0.0014; for `Cc1ccc(S(=O)(=O)N2[C@@H](c3ccccc3)C(C(=O)O)=CC[C@H]2c2ccc(F)cc2)cc1` it is -0.0044. For `COc1ccc([Si](C)(C)[C@H]2[C@H](CC(=O)N3CCC[C@H]3CO)O[C@@]3(C(=O)N(Cc4cccc(N5CCCCC5=O)c4)c4ccccc43)[C@@H]2C)cc1` the value was -0.318; for `[N-]=[N+]=Nc1ccccc1C[C@@]1(C(=O)NCc2ccccc2)N=C(c2ccc(OCCCO)cc2)O[C@@H]1c1ccccc1`, 0.446. For `[N-]=[N+]=NCc1ccccc1[C@H]1OC(c2ccc(OCCCO)cc2)=N[C@@]1(CCS(=O)(=O)c1ccccc1)C(=O)O` the value was 0.212; for `CCOC(=O)C[C@H]1[C@H](OC(=O)c2cc3ccccc3oc2=O)[C@@H](NC(=O)Cc2ccc(OC)cc2)c2cc(OCCCO)ccc2N1C(=O)Cc1ccc(OC)cc1`, 0.0522; for `C=C(C(=O)CC[C@@H](OC(=O)c1ccccc1-c1ccccc1C(=O)O)c1cccc(OCCO)c1)C(C)C`, 0.107. `COC(=O)[C@@]1(Cc2ccc(F)cc2)[C@@H]2C(=CC(=O)[C@H]2CC(=O)C(=O)N2CCCC2)CN1C(=O)c1ccccc1` gave a composite z-score of 1.24. The compound `CC(C)(C)OC(=O)CC[C@]1(C(N)=O)N=C(c2ccc(OCCCO)cc2)O[C@H]1c1ccccc1N=[N+]=[N-]` registered a composite z-score of 0.156.

Turning to `COc1ccc([Si](C)(C)[C@@H]2[C@@H](CC(=O)N3CCC[C@H]3CO)O[C@]3(C(=O)N(Cc4cccc(N5C(=O)c6cccc7cccc5c67)c4)c4ccccc43)[C@H]2C)cc1`, the composite z-score was -0.0701. The compound `COC(=O)C(CC#Cc1ccc2c(c1)[C@]1(C(=O)N2)[C@H](c2ccccc2OCCO)N2[C@H](c3ccccc3)[C@H](c3ccccc3)OC(=O)[C@H]2[C@@H]1C(=O)N1CCN(c2ncccn2)CC1)C(=O)OC` registered a composite z-score of 0.0052.

`COc1ccc(C(=O)Nc2ccc(CN3C(=O)[C@]4(O[C@H](CC(=O)N(CCO)Cc5ccccc5)[C@@H]([Si](C)(C)c5ccc(OC)cc5)[C@@H]4C)c4ccccc43)cc2)cc1` had a composite z-score of -0.0288. The figure for `COCCOC(=O)N1C(=O)[C@@]2(c3cc(C#CCCO)ccc31)[C@H](c1ccc(O)cc1)N1[C@H](c3ccccc3)[C@H](c3ccccc3)OC(=O)[C@H]1[C@@H]2C(=O)NC[C@H](O)c1ccccc1` is -0.0105; for `COc1ccc(NN2C(C(O)c3ccccc3)C=CC3C(=O)N(C4CCCCC4)C(=O)C32)cc1` (stereo unspecified) it is 0.147; for `COc1ccc([Si](C)(C)[C@H]2[C@H](CC(=O)N(CCO)Cc3ccccc3)O[C@@]3(C(=O)N(Cc4ccc(N5C(=O)c6cccc7cccc5c67)cc4)c4ccccc43)[C@@H]2C)cc1` it is 0.376. The compound `COc1ccc([Si](C)(C)[C@H]2[C@H](CC(=O)N3CCC[C@H]3CO)O[C@@]3(C(=O)N(C)c4c(Br)cc(C)cc43)[C@@H]2C)cc1` showed a composite z-score of 0.189.

`COCCOC(=O)N1C(=O)[C@@]2(c3cc(C#CCCO)ccc31)[C@H](C(=O)N1CCN(c3ncccn3)CC1)[C@H]1C(=O)O[C@H](c3ccccc3)[C@H](c3ccccc3)N1[C@@H]2c1ccc(OCCO)cc1`: the composite z-score turned out to be 0.199. The figure for `COc1ccc([Si](C)(C)[C@H]2[C@H](CCO)O[C@@]3(C(=O)N(Cc4ccccc4)c4ccc(NC(=O)[C@H](C)O)cc43)[C@@H]2C)cc1` is 0.372.

As for `COc1cc(CO)cc(I)c1O[C@H]1C=C(C(=O)NCCO)C[C@@H](N(CCN2CCOCC2)C(=O)C2CCCO2)[C@@H]1O` (stereo partly specified), the composite z-score is 0.0261. The figure for `O=C(c1ccccc1)N1Cc2ccccc2C[C@@]2(N=C(c3ccc(OCCCO)cc3)O[C@H]2c2ccccc2)C1=O` is 0.0193.

Turning to `COCCCNC(=O)[C@@]1(Cc2ccccc2I)c2ccccc2C(=O)N(Cc2ccccc2OC)[C@H]1c1ccc(CO)cc1`, the composite z-score is -0.134.

In turn, `CN(C)C(=O)[C@]1(CCS(=O)(=O)c2ccccc2)N=C(c2ccc(OCCCO)cc2)O[C@@H]1c1ccccc1CN=[N+]=[N-]` showed a composite z-score of 0.0743.

Take `C=CCC(OC(C)=O)[C@@H]1[C@@H](N(Cc2ccc(-c3ccccc3)cc2)C(=O)Cc2ccc(OC)cc2)c2cc(OCCCO)ccc2N1C(=O)c1ccc2ccccc2c1` (stereo partly specified): the composite z-score was -0.043. For `COc1cccc(C)c1NC(=O)O[C@H]1[C@H](OC(=O)Nc2ccccc2)[C@@H](OC(=O)Nc2ccccc2)[C@@H](OC)O[C@@H]1CO` the value was 0.163.
